Only some compounds are listed: those with a hit (about 12% of all), similar ones and a draw of the others.
G9a block = blocks human histone lysine methyltransferase G9a; Q96KQ7; G9a H3K9 monomethylation, AlphaScreen, 2 h; Potency, µM (series often up to 102 µM), inactives show at the highest dose activity, negative = inhibition, most hits filed as inhibitors; 350,000 compounds, 8.8% hits; AID 504332; also: potency is read from the fitted curve at half-maximal effect; % is scaled to controls: 0 for no effect and ±100 for the full control effect; nearly all actives have a fitted effect of over 75% in size
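AlphaScreen detection with an anti-monomethyl H3K9 antibody quantified product after a 2 h room-temperature reaction containing 500 nM biotinylated H3K9 peptide, 20 µM SAM and 20 nM enzyme, which had been preincubated 15 min with compound.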
HP1b binding inh = HP1-beta chromodomain-methylated histone interaction inhibition; P83916; AlphaScreen HP1-beta / biotin-H3K9me3 peptide binding; Potency, µM (doses to about 114 µM), for inactives: at the top dose activity change, negative = inhibition, hits mostly inhibitors; 390,000 compounds, 0.56% hits; also: potency is read from the fitted curve at half-maximal effect; nearly all actives have a fitted effect of over 70% in size
Target sequence (P83916 whole entry, looked up): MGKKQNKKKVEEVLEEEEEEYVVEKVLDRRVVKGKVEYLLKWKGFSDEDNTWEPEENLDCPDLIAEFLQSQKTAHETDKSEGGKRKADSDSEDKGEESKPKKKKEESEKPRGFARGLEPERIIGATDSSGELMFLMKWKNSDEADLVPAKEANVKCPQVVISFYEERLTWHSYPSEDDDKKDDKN
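AlphaScreen: HP1-beta (50 nM) preformed 30 min with biotin-H3(1-18)K9me3 peptide (50 nM) in PBS pH 7.4, 0.01% Tween-20. Compound added for 30 min at RT, then streptavidin donor/nickel chelate acceptor beads (10 ug/mL) for 30 min.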
JMJD2A Tudor = inhibitors of human JMJD2A Tudor domain. 390,000 compounds, 4.4% hits. O75164. AID 504339. AlphaScreen JMJD2A-Tudor / H3K4me3 peptide binding. Potency, µM (titrated, usually from 114 µM), inactives show at the highest dose activity change, negative = inhibition, actives largely listed as inhibitors; also: potency is read from the fitted curve at half-maximal effect; % is scaled to controls: 0 for no effect and ±100 for the full control effect; nearly all actives have a fitted effect of over 50% in size
PI5P4Ka inh = blocks human PI5P4K alpha kinase activity; 330,000 compounds, 1.2% hits; PI5P4Kalpha enzyme, ADP-Glo luminescence, 60 min; active compounds read low; max response, %; active = max response of -50% or lower; inconclusive = between -30% and -50%; inactive = -30% or higher; also: value at the top dose of about 77 µM; % is scaled to controls: 0 for no effect and ±100 for the full control effect
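qHTS, 1536-well: enzyme/substrate mix, compound by pin tool, 5 microM ATP final; RT 60 min; ADP-Glo reagents 1 (45 min) then 2 (30 min); luminescence.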
PLK1 PBD inh = inhibitors of human PLK1 polo-box domain binding | P53350 | Plk1 PBD binding of FITC phosphopeptide, fluorescence polarization | Potency, µM, without a hit: max response, negative = inhibition, hits mostly inhibitors | 360,000 compounds, 2.8% hits | AID 720504; also: potency is read from the fitted curve at half-maximal effect; series mostly up to about 57 µM; % is scaled to controls: 0 for no effect and ±100 for the full control effect; nearly all actives have a fitted effect of over 65% in size
Target sequence (P53350 whole entry, looked up, the tested form may be a part): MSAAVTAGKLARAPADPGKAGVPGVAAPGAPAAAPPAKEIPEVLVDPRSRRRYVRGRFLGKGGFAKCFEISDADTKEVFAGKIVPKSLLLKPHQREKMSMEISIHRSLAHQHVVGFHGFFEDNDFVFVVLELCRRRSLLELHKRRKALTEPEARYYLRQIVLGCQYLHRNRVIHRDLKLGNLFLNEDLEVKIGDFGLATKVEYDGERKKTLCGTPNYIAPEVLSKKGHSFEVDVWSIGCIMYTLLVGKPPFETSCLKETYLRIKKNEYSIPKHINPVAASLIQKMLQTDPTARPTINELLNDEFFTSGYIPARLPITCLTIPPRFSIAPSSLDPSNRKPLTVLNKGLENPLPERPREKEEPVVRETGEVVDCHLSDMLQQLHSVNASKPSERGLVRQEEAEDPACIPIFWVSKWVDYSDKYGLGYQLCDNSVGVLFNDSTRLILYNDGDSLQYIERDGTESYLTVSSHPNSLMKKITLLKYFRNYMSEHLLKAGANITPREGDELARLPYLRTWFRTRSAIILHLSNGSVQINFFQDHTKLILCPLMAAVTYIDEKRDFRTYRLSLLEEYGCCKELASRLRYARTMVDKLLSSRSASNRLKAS
BAZ2B block = inhibitors of human BAZ2B bromodomain. Q9UIF8. AlphaScreen BAZ2B-H3K14Ac peptide displacement. Potency, µM (highest dose often 114 µM), without a hit: at the top dose activity change, negative = inhibition, actives largely listed as inhibitors. 360,000 compounds, 4.4% hits. AID 504333; also: potency is read from the fitted curve at half-maximal effect; % is scaled to controls: 0 for no effect and ±100 for the full control effect; nearly all actives have a fitted effect of over 60% in size
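BAZ2B 50 nM plus b-H3(5-23)K14Ac 50 nM, PBS pH 7.4/0.01% Tween-20, 30 min RT; compound added (max 110 uM), 30 min RT; streptavidin donor/Ni-chelate acceptor beads 10 ug/mL final, 20 min dark; AlphaScreen read.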
* hit, by the source's call; ? = inconclusive; . = no result shown; [ ] = another dose, or the depositor's remark. Unless noted, calls follow the shape of the dose curve; as a rule, active = well fitted curve in the direction sought with a large enough effect; inconclusive = small, poorly fitted or top-dose-only effect, or another doubt; inactive = no such curve, though single readings can be large; an effect the other way counts as inactive or inconclusive.

SMILES | G9a block | HP1b binding inh | JMJD2A Tudor | PI5P4Ka inh | PLK1 PBD inh | BAZ2B block
COc1ccc(N2C(=O)c3cc4ccccc4cc3C2=O)cc1 | 6.9% | 17.3% | -21.1% | 0.8 | 26.7µM* | -1.4%
CC(=O)C1=C(O)C(=O)N(CCC(=O)O)C1c1ccccc1Cl (centres undefined) | 24.2%[12.7 µM] | -2.3% | 22.4µM* | . | -5.7% | ?
O=C(NCCc1csc2nc(-c3ccccc3F)nn12)c1ccco1 | 6.7%[59 µM] | 11.0%[57 µM] | -17.6% | . | . | -4.2%
Cc1cc(C)c(OCC(=O)Nc2cc(C(=O)O)cc(C(=O)O)c2)cc1C | -37.2% | 6.2% | -7.2% | -0.2 | 0.6% | 4.3%
Cc1nnc(SCC(=O)Nc2sccc2C(N)=O)s1 | ? | 27.9% | -9.1% | ? | -17.7% | 4.2%
COCCNC(=O)C1(C(F)(F)F)C/C(=C/CCO)CCCO1 (centres undefined) | . | 27.4% | -1.4% | . | . | .
CCCNC(=S)NNC(=O)c1cc(-c2cccnc2)nc2ccccc12 | -5.7%[0.501 µM] | 43.6% | -19.1% | 4.0 | -3.4% | -4.7%
COc1cc(-c2ccc3oc(-c4cccc(C)c4)c(C#CC4(O)CCCCC4)c3c2)cc(OC)c1OC | . | 62.2% | -21.6% | 32.2 | -5.8% | .
CCOc1ccccc1-c1nnc2n1N=C(c1cc(OC)ccc1OC)CS2 | . | . | -13.8% | . | . | .
N#Cc1c(C#N)c(SSc2c(C#N)c(C#N)c(N)n2-c2ccccc2)n(-c2ccccc2)c1N | . | ? | 0.794µM* | -81.2* | 2.67µM* | .
COc1ccc(C2=CC(c3c(C)nn(-c4ccccc4)c3Cl)n3nnnc3N2)cc1OC (centres undefined) | 44.7µM* | 4.5% | ? | -5.6 | 1.6% | -25.0%
O=C(Cc1ccccc1)Nc1sc2c(c1C(=O)Nc1ccccc1Cl)CCCC2 | 7.08µM* | -2.3% | -13.4% | . | . | -3.8%
CCCc1sc(N)nc1-c1ccc(Cl)cc1 | 44.7µM* | -2.1% | -34.7% | 18.4 | 3.9% | -37.0%
COC(=O)c1ccc(-n2c(C)cc(/C=N/Nc3nc(C)cc(=O)[nH]3)c2C)cc1 | 28.2%[12.7 µM] | 36.2% | -12.5%[11.4 µM] | 6.4 | 0.7% | ?
CCc1ccc(-c2csc(NC(=O)C3=COCCO3)n2)cc1 | 2.1%[12.7 µM] | 18.6% | 0.0% | 12.8 | -1.2% | 3.0%
COc1ccc(CCN2C(=O)c3ccccc3C2(O)c2ncc[nH]2)cc1OC (centres undefined) | 22.4µM* | -20.1% | -6.1%[11.4 µM] | -5.1 | ? | ?
C=CCCCCCCCCC(=O)NNC1CC(=O)N(c2ccccc2)C1=O (centres undefined) | 11.5% | 49.1% | -11.4% | 2.0 | -4.3% | 5.2%
O=C(O)c1cccn2c(=O)c3ccccc3nc12 | ? | 6.1% | 79.4µM* | 2.2 | -2.5% | ?
CC(C)c1ccc(/C=C/c2[nH]c(=O)[nH]c(=O)c2[N+](=O)[O-])cc1 | ? | 12.1% | -2.4% | -57.5* | -6.2% | -29.9%
O=[N+]([O-])c1ccc(CN2CCOCCOCCOCC2)cc1 | ? | 27.1% | -14.6% | -0.4 | 0.3% | -4.1%
O=S(=O)(Nc1ccc(Br)cc1)c1cccc(NC(=S)NCCN2CCOCC2)c1 | 31.6µM* | -14.2% | -14.0% | -4.0 | ? | -14.6%
O=C1CCCC(O)=C1N=Nc1c(Cl)cc(C(F)(F)F)cc1Cl | . | -7.4% | ? | ? | -5.6% | 70.8µM*
CCOc1cc(C(C(=O)NCC2CCCO2)N(C(=O)Cn2nnc3ccccc32)c2ccc(NC(C)=O)cc2)ccc1O (centres undefined) | 44.7µM* | 37.1% | 3.9% | -6.8 | 1.1% | -5.8%
O=C(Nc1cccc(S(=O)(=O)NCc2ccco2)c1)c1cccc(Cl)c1 | . | 32.8% | -2.9% | -3.2 | -9.0% | .
CCNC(=O)C1CCCN1C(=O)C(CCCN=C(N)N)NC(=O)C(CC(C)C)NC(=O)C(Cc1cn(Cc2ccccc2)cn1)NC(=O)C(Cc1ccc(O)cc1)NC(=O)C(CO)NC(=O)C(Cc1c[nH]c2ccccc12)NC(=O)C(Cc1cnc[nH]1)NC(=O)C1CCC(=O)N1 (centres undefined) | . | 14.6% | ? | -10.2 | ? | ?
SMILES | G9a block | HP1b binding inh | JMJD2A Tudor | PI5P4Ka inh | PLK1 PBD inh | BAZ2B block
COc1ccc(C2C(C(=O)c3ccco3)=C(O)C(=O)N2CC2CCCO2)cc1 (centres undefined) | ? | 19.8% | -22.1% | -3.0 | -4.0% | -38.7%
C#CCOCCOCCOCCNc1nc(N2CCN(C(=O)Cn3cc(CC(C)O)nn3)CC2)nc(N2CCN(C(=O)[C@H]([C@@H](C)CC)n3cc(CCCN=C(N)N)nn3)CC2)n1 (some centres undefined) | 50.1µM* | 30.6% | -7.6% | -3.3 | 0.0% | ?
O=c1[nH]c(CN2CCOCC2)nc2ccccc12 | -0.3% | 18.6% | 1.4% | 4.2 | -6.2% | .
CC(=O)Nc1ccc(S(=O)(=O)NC(C)C(=O)NC(C)c2ccccc2)cc1 (centres undefined) | ? | 38.6% | -11.0% | 0.2 | 11.9µM* | -1.8%
Nc1cc(N)nc(SCC(=O)c2ccc3c(c2)NC(=O)CO3)n1 | 35.5µM* | 6.0% | 11.3% | 0.3 | -13.9% | -10.3%
COc1cccc(OCc2nnc(SCC(=O)N3c4ccccc4Sc4ccc(Cl)cc43)o2)c1 | 28.2µM* | -17.0% | 8.0% | 8.2 | ? | -5.7%
CCOc1ccc2nc(SC3CC(=O)N(c4ccc(OC)cc4OC)C3=O)sc2c1 (centres undefined) | 31.6µM* | 34.4% | -22.4% | 0.3 | -5.4% | -22.3%
COc1ccc(CN(C)CC(=O)Nc2cccc3ccccc23)cc1F | 17.7% | 28.6% | -0.7% | -1.8 | -1.1% | 1.4%
COc1ccc(-n2c(=O)c3c4c(sc3n3c(=S)[nH]nc23)CCC4)cc1 | 2.51µM* | 15.5% | 10µM* | -9.7 | -17.9% | -14.4%
Cc1ccc(/C=N/N2CCN(Cc3cccc4ccccc34)CC2)o1 | 44.7µM* | ? | 50.1µM* | -4.0 | -15.8% | 50.1µM*
COCCOC(=O)C1=C(C)OC(N)=C(C#N)C1c1cc2cccc(C)c2nc1Cl (centres undefined) | . | 8.5% | -22.7% | 1.0 | -16.6% | 50.1µM*
COC(=O)c1ccc(NC(=O)CN2C(=O)CSC2=O)cc1 | 0.1%[12.7 µM] | 4.7% | -8.3% | . | -10.2% | 23.0%
Cc1cccc(-n2c(N)cc(=O)[nH]c2=S)c1 | 50.1µM* | 11.3% | -12.8% | -4.0 | -12.6% | 4.5%
Cc1oc(-c2cccc(Cl)c2)nc1CN1CCC(C(=O)NCc2cccnc2)CC1 | 20.5%[59 µM] | 9.9% | 10.3% | -1.0 | -3.1% | -10.7%
COC(=O)CN1C(=O)Nc2ccc(Br)cc2C1c1ccccc1Cl (centres undefined) | 70.8µM* | 18.5% | -16.6% | -4.9 | 0.6% | 3.9%
C/C(CC(=O)Nc1ccc(N(C)C)cc1)=N\NC(=O)c1ccc(Cl)cc1Cl | -8.7%[59 µM] | 10.1% | ? | 9.1 | 2.0% | ?
O=c1ccn([C@@H]2O[C@H](CNCc3c(OCc4ccccc4F)ccc4ccccc34)[C@@H](O)[C@H]2O)c(=O)[nH]1 | . | . | . | 3.0 | 0.6% | .
O=c1c2ccccc2sn1-c1cccc(Cl)c1 | . | . | . | -101.4* | 2.99µM* | .
COc1cccc(Cn2ncc3c4sc(C)cc4n(C)c3c2=O)c1 | . | . | -19.2% | . | . | .

From PubChem
